Compound activity from PubChem BioAssay.
In the library only some 1.2% were active in any assay of this set; here they are far more common.
hERG WT inh: inhibitors of human wildtype KCNH2 potassium channel | AID 720551 | activity change, % at 1.84 µM | Q12809 | 340,000 compounds, 0.37% hits | U2OS, BacMam KCNH2, thallium flux FluxOr; hits give low values;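 active = maximum activity change below -70%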
Target sequence (Q12809 whole entry, looked up): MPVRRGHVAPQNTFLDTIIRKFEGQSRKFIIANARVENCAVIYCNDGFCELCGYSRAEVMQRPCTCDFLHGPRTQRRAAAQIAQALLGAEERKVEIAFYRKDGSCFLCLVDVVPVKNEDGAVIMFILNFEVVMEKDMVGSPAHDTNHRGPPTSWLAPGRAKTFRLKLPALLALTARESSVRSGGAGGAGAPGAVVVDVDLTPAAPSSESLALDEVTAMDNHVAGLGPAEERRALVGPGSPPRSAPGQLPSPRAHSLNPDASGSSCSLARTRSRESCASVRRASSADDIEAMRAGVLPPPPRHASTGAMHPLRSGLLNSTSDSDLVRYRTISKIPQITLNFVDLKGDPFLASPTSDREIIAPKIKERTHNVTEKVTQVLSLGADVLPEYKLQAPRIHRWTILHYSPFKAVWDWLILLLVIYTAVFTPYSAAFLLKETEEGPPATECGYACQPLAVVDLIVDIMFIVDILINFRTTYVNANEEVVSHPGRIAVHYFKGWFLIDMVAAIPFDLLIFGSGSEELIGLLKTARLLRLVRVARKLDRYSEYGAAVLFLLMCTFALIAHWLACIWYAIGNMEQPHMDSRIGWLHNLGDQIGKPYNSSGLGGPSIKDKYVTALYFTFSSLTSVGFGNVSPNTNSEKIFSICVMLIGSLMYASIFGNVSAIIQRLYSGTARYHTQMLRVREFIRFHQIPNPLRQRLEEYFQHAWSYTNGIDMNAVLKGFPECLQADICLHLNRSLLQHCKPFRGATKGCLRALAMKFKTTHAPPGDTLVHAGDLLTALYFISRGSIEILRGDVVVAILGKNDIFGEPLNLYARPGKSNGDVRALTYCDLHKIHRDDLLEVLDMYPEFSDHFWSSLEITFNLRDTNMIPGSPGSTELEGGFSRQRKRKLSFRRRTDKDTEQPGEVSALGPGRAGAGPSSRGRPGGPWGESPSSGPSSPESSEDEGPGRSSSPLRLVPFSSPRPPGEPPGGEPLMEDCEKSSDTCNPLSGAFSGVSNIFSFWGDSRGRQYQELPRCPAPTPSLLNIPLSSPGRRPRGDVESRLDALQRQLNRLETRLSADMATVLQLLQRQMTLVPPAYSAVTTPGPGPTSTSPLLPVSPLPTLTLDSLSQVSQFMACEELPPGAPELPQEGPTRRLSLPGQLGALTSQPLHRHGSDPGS
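U2OS cells transduced with wild-type KCNH2 virus are loaded with FluxOr dye for 45 min, and thallium flux is measured in kinetic reads before and after stimulation buffer. Rate constants are normalized to DMSO controls.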
KCNH2 3.1 inh: inhibitors of human KCNH2 3.1 potassium channel isoform; U2OS KCNH2 3.1, thallium flux FluxOr; hits give low values; activity change, % (tested at about 1.8 µM); 340,000 compounds, 0.95% hits; AID 720553;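 active = maximum activity change below -70%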;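 note: thallium influx rate constant from kinetic fluorescence after stimulation buffer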
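Thallium flux read-out: FluxOr dye with Red40 quencher in HBSS/HEPES, 45 min at RT. Rate constants from kinetic reads were normalized to positive and negative DMSO controls. Cells: U2OS virally expressing the 3.1 isoform.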
KinaseGlo FLuc: counter-screen: inhibitors of Kinase-Glo firefly luciferase; Q27757; Kinase-Glo luciferase, ATP luminescence, 8 min; Potency, µM (doses to about 38.3 µM), most hits filed as inhibitors; 200,000 compounds, 0.28% hits; AID 1379; active = well fitted inhibition curve with a large enough effect; note: nearly all actives have a fitted effect of over 60% in size
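Compounds were added to a substrate mix at pH 7.2 (50 mM imidazole, 10 uM ATP, within the enzyme's linear range), followed by Kinase-Glo detection reagent; luminescence was measured after 8 minutes at ambient temperature.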
Large screens that a line does not name were inactive.

COc1cccc(CC(=O)NNC(=O)CN(C)S(=O)(=O)c2ccc(C)cc2)c1	none (no result: KinaseGlo FLuc)
COC(=O)c1ccc(CNC(=O)c2ccc(OC)c(S(=O)(=O)NC3CC3)c2)cc1	none (no result: KinaseGlo FLuc)
NC(=S)N/N=C/c1cccc(Br)c1	none
Nc1ccc(-c2nc3ccc(N)cc3s2)cc1	none (no result: KinaseGlo FLuc)
CCCC(=O)N1CCN(Cc2ccc3c(c2)OCO3)CC1	none
CC(=O)Nc1ccc(OCC(O)Cn2ccnc2)cc1 (configuration not stated)	none
CC(=O)c1ccc(N2CCN(CC(O)COC(c3ccccc3)c3ccccc3)CC2)cc1 (configuration not stated)	none (no result: KinaseGlo FLuc)
O=c1/c(=C/c2ccccn2)sc2nc3ccccc3n12	KinaseGlo FLuc 12.6µM
N#C/C(=C/c1ccc(N2CCCCC2)o1)C(=O)Nc1ccc2ccccc2c1	KCNH2 3.1 inh -72.1
CC(C)(C)c1csc(Sc2ccc([N+](=O)[O-])cn2)n1	none (no result: KinaseGlo FLuc)
COCCn1c(C)cc(C2=NNC(=NC3CC3)SC2)c1C	KinaseGlo FLuc 7.08µM
O=C(NCc1ccccn1)c1nc(Cn2cc([N+](=O)[O-])cn2)no1	none (no result: KinaseGlo FLuc)
Cc1ccc(-n2cc(CNCCn3nc(C)cc3C)c(-c3ccc(F)cc3)n2)cc1	KCNH2 3.1 inh -79.1
CC(Oc1ccc(Cl)cc1Cl)C(=O)OCC(=O)c1c(N)n(C)c(=O)n(C)c1=O (configuration not stated)	KCNH2 3.1 inh inconclusive (no result: KinaseGlo FLuc)
Cc1ccc(-n2cc(CNCCN3CCOC3=O)c(-c3ccc(F)cc3)n2)cc1	none
Cc1ccc([C@@H]2C[C@H]3[C@@H](CN2S(=O)(=O)c2ccc(Cl)cc2)C(=O)C[C@@H](c2ccc(Cl)cc2)N3S(=O)(=O)c2ccccc2C)cc1	none (no result: KinaseGlo FLuc)
COC(=O)C1=C(C(=O)OC)[C@@H]2Nc3ccccc3[C@@]23C[C@@H](C(=O)OC)N(C(=O)COCc2ccccc2)C3=N1	none
Cc1ccc(CN2CCN(Cc3ccc(-n4cccn4)cc3C)CC2CCO)cc1 (configuration not stated)	hERG WT inh -91, KCNH2 3.1 inh -158 (no result: KinaseGlo FLuc)
Cn1c(N2CCN(C(c3ccccc3)c3ccccc3)CC2)nc2ccccc21	KCNH2 3.1 inh -86 (no result: KinaseGlo FLuc)
S=c1[nH]nc(Cc2ccccc2)n1Cc1ccco1	none
CNC(=O)Nc1ccccc1F	hERG WT inh -241.2
CCCNCC1C(Oc2ccc(Cl)cc2Cl)C(=O)N1c1cccc(C)c1C (configuration not stated)	none
O=C1c2cccc3cccc(c23)C(=O)N1CCCN1CCN(c2ccc(F)cc2)CC1	KCNH2 3.1 inh inconclusive
Cc1cccc(C)c1NS(=O)(=O)c1cc2c3c(c1)CC(=O)N3CCC2	none (no result: KinaseGlo FLuc)
CCOC(=O)c1c(CN2CCN(c3ccccc3)CC2)oc2ccc(O)cc12	none
CCn1c(SCC(=O)Nc2ccccc2C(=O)OC)nnc1-c1cccc(C)c1	KCNH2 3.1 inh -170.8
O=C(c1cnsn1)N1CCCC(Nc2ccc(F)c(F)c2)C1 (configuration not stated)	none (no result: KinaseGlo FLuc)
Cc1ccc(N2C(=O)c3cccc4c(N5CCN(C)CC5)ccc(c34)C2=O)c2cccnc12	none
CCCCCCCN1C(N(C)C)=NC[C@@H]1Cc1ccccc1	KCNH2 3.1 inh -90 (no result: KinaseGlo FLuc)
COc1ccc(-c2nc3cnc(N4CCNCC4)nc3n(CCc3ccccc3)c2=O)cc1	none (no result: hERG WT inh, KCNH2 3.1 inh)
N#CCCn1cc(CNC2CCC(O)CC2)c2ccccc21 (configuration not stated)	none (no result: KinaseGlo FLuc)
O=C(c1ccc2c(c1)OCCO2)C1CCN(C(=O)c2ccc(F)c(F)c2)CC1	none
CCOC(=O)c1c(N2CCN(c3ccccc3)CC2)cc(C)nc1C	KCNH2 3.1 inh -97.5 (no result: KinaseGlo FLuc)
Cc1onc(-c2ccccc2)c1C(=O)N1CCN(c2ccc([N+](=O)[O-])cc2)CC1	none (no result: KinaseGlo FLuc)
Cc1cccc(OCCCC(=O)NNC(=O)c2cccc(N(C)C)c2)c1	none (no result: KinaseGlo FLuc)
COc1ccc(OC)c(S(=O)(=O)Nc2ccccc2SC)c1	KCNH2 3.1 inh -88.3
CC(NC(=O)c1cccnc1)C(c1ccccc1)N1CCN(C)CC1 (configuration not stated)	KCNH2 3.1 inh -77
COC(=O)CN1C(c2cccc(Cl)c2)=Nc2ccc(Cl)cc2C1c1ccccc1 (configuration not stated)	none (no result: KinaseGlo FLuc)
COc1ccc(C(=O)Nc2ccccc2C(=O)N/N=C/c2cccc3ccccc23)cc1	KinaseGlo FLuc 5.01µM
Clc1ccccc1CN1CCN(CCCc2ccccc2)CC1	KCNH2 3.1 inh -78
Cc1cccc(C(=O)NCCNC(=O)c2cccc(C)c2)c1	hERG WT inh -264 (no result: KCNH2 3.1 inh)
COc1ccc(/C=N/NC(=O)c2nc(-c3ccccc3)cc(-c3ccccc3)n2)cc1	KCNH2 3.1 inh -88
COc1ccc(OC)c(S(=O)(=O)N2CCC(C(=O)N3CCCCCC3)CC2)c1	none (no result: KinaseGlo FLuc)
OCC1(CCCc2ccccc2)CCN(Cc2cc(F)ccc2F)CC1	none (no result: KinaseGlo FLuc)
O=C(COC(=O)c1nc(Cl)ccc1Cl)NCc1cccs1	none (no result: KinaseGlo FLuc)
CN(CCc1cnn(C)c1)C(=O)C1CCC(=O)N(CC2CCCCC2)C1 (configuration not stated)	none (no result: KinaseGlo FLuc)
O=C(NCCCl)c1ccc(OCc2ccccc2)cc1Cl	KCNH2 3.1 inh -113
Cc1onc(-c2ccccc2)c1C(=O)Nc1ccc(NC(=O)c2c(-c3ccccc3)noc2C)cc1	none (no result: KinaseGlo FLuc)
S=c1nc(-c2sccc2OCc2ccc(Cl)cc2Cl)[nH][nH]1	none
Cc1ccc(C(=O)N2CCCC(Nc3cccc(F)c3)C2)cc1N1CCNC1=O (configuration not stated)	none (no result: KinaseGlo FLuc)
Cc1c(CN2CCC(CO)(Cc3ccccc3)CC2)c2ccccc2n1C	none
